Each structure is given as a SMILES string. Compounds without any hit were thinned out: in the full panel of roughly 83,000, 20% have a hit.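 The test compound was applied at a single concentration to cells in 96-well plates for 48 hours, and percent growth was recorded.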 A number with no mark means an inactive call. The source made the active and inactive calls. Rule for the calls: active = growth percent below 10; inactive = the rest.

We go through 15 molecules from PubChem BioAssay (NCI).

Some test systems named below: DU-145 prostate; K-562 leukemia; MALME-3M melanoma; MDA-MB-231 breast; RXF 393 renal; SF-268 CNS; SF-295 CNS; SF-539 CNS; UACC-257 melanoma; M14 melanoma.
What all share (test): NCI-60 one-dose screen, 48 h (100 = growth as untreated, 0 = no growth, -100 = all killed)
What all share (details): 10 µM

`OCC(O)C(O)C(O)C(O)/C=N/O` (stereo not given): the growth was 108% in the assay with DU-145 prostate; 111% in the assay on K-562 leukemia; 110% in the assay on MALME-3M melanoma; 97.5% in the assay on MDA-MB-231 breast; 98.9% in the assay on RXF 393 renal; 98% in the assay with SF-268 CNS. Also, the growth in the assay on SF-295 CNS is 105%; in the assay on SF-539 CNS it was 106%; with UACC-257 melanoma it was 62.3%; with M14 melanoma it was 94.7%.

`O=S(=O)(O)c1cc(O)c2c(N=Cc3ccccc3O)c(S(=O)(=O)O)ccc2c1`: the growth in the assay on DU-145 prostate is 109%; with K-562 leukemia, 96.7%; in the assay with MALME-3M melanoma it was 97.9%; in the assay with MDA-MB-231 breast, 127%; in the assay on RXF 393 renal, 105%; in the assay with SF-268 CNS it was 102%. The growth with SF-295 CNS is 81.9%; in the assay on SF-539 CNS, 94.3%; in the assay on UACC-257 melanoma it was 111%; in the assay with M14 melanoma, 94.4%.

Regarding `CC(C)=NNC(N)=S`, the growth is 88.3% with DU-145 prostate; 48.2% in the assay with K-562 leukemia; 78.4% in the assay with MALME-3M melanoma; 83.8% with MDA-MB-231 breast; 93.1% with RXF 393 renal; 90.7% with SF-268 CNS. The growth in the assay on SF-295 CNS was 85.4%; in the assay with SF-539 CNS, 108%; with UACC-257 melanoma it was 77.9%; in the assay with M14 melanoma it was 65.2%.

As for `Cc1ccc(Cl)cc1NC(=O)N(C)CCO`, the growth is 131% in the assay on DU-145 prostate; 98.5% in the assay with K-562 leukemia; 134% in the assay on MALME-3M melanoma; 118% in the assay with MDA-MB-231 breast; 112% in the assay with RXF 393 renal; 126% with SF-268 CNS. The growth in the assay on SF-295 CNS is 121%; in the assay with SF-539 CNS, 91.9%; in the assay on UACC-257 melanoma it was 110%; in the assay with M14 melanoma it was 107%.

Regarding `CSC(=N\N=C\c1ccc(N(C)C)cc1)/N=C/N(C)C`, the growth with DU-145 prostate is 117%; in the assay on K-562 leukemia it was 111%; in the assay on MALME-3M melanoma, 104%; in the assay on MDA-MB-231 breast, 106%; in the assay with RXF 393 renal, 95.1%; in the assay with SF-268 CNS, 111%. Moreover, the growth in the assay with SF-295 CNS was 84.6%; in the assay with SF-539 CNS it was 96%; in the assay with UACC-257 melanoma, 100%; with M14 melanoma it was 104%.

With `CC(=O)c1sc2c(c1OC(=O)c1ccc(Cl)cc1Cl)c(=O)n(-c1ccccc1)c(=S)n2-c1ccccc1`, the growth was 44.1% with DU-145 prostate; 0.912% (active) with K-562 leukemia; -79.2% (active) in the assay on MALME-3M melanoma; -41.5% (active) in the assay on MDA-MB-231 breast; 6.34% (active) in the assay with RXF 393 renal; 18.9% in the assay with SF-268 CNS. The growth is -32.1% (active) with SF-295 CNS, -39.6% (active) in the assay on SF-539 CNS, 49% in the assay on UACC-257 melanoma and -76.1% (active) in the assay with M14 melanoma.

`Cc1ccc(C(=O)N/N=C/c2ccc3c(c2)OCO3)cc1`: the growth was 112% in the assay on DU-145 prostate; 73.3% in the assay with K-562 leukemia; 108% in the assay with MALME-3M melanoma; 90.5% with MDA-MB-231 breast; 102% in the assay on RXF 393 renal; 96% in the assay with SF-268 CNS. Moreover, the growth is 115% in the assay on SF-295 CNS, 103% with SF-539 CNS, 115% in the assay on UACC-257 melanoma and 93% in the assay on M14 melanoma.

For `S=c1nn[nH]c2ccccc12`, the growth was 120% in the assay with DU-145 prostate; 99% in the assay on K-562 leukemia; 148% in the assay on MALME-3M melanoma; 93.4% in the assay on MDA-MB-231 breast; 114% in the assay on RXF 393 renal; 110% with SF-268 CNS. The growth in the assay on SF-295 CNS is 113%; with SF-539 CNS, 105%; in the assay on UACC-257 melanoma, 108%; with M14 melanoma, 102%.

On to `CC1CC(O)C2C3(C)CCCC2(COC3=O)C12CCC1(CCOC1=O)O2` (stereo not given), for which the growth in the assay with DU-145 prostate was 105%; in the assay on K-562 leukemia it was 127%; with MALME-3M melanoma, 116%; in the assay on MDA-MB-231 breast it was 126%; in the assay with RXF 393 renal it was 114%; with SF-268 CNS, 107%. Further, the growth in the assay with SF-295 CNS was 131%; in the assay with SF-539 CNS, 101%; in the assay with UACC-257 melanoma, 114%; in the assay on M14 melanoma, 96.8%.

Consider `CCCCOC(OCCCC)c1ccccc1`, for which the growth in the assay on DU-145 prostate is 112%; with K-562 leukemia, 107%; in the assay with MALME-3M melanoma it was 132%; with MDA-MB-231 breast, 112%; in the assay on RXF 393 renal, 128%; with SF-268 CNS it was 96.5%. For the same molecule, the growth in the assay on SF-295 CNS is 111%; with SF-539 CNS it was 91.8%; in the assay with UACC-257 melanoma, 109%; in the assay on M14 melanoma, 113%.

Turning to `O=C(O)C(Cc1ccccc1)C(=O)O`, the growth is 113% in the assay on DU-145 prostate; 108% in the assay with K-562 leukemia; 115% in the assay with MALME-3M melanoma; 104% with MDA-MB-231 breast; 104% in the assay with RXF 393 renal; 110% with SF-268 CNS. In addition, the growth with SF-295 CNS was 98.1%; in the assay with SF-539 CNS it was 102%; with UACC-257 melanoma, 108%; in the assay on M14 melanoma it was 104%.

Take `COCCOCCCl`: the growth is 110% with DU-145 prostate; 97.5% with K-562 leukemia; 112% in the assay on MALME-3M melanoma; 118% with MDA-MB-231 breast; 119% with RXF 393 renal; 101% in the assay with SF-268 CNS. The growth was 102% with SF-295 CNS, 106% in the assay on SF-539 CNS, 104% in the assay with UACC-257 melanoma and 101% with M14 melanoma.

Turning to `C/C(=C\c1ccc([N+](=O)[O-])cc1)C(=O)O`, the growth is 110% with DU-145 prostate; 97.9% in the assay on K-562 leukemia; 108% with MALME-3M melanoma; 102% with MDA-MB-231 breast; 102% with RXF 393 renal; 105% in the assay with SF-268 CNS. For the same molecule, the growth with SF-295 CNS is 98.4%; with SF-539 CNS it was 100%; in the assay with UACC-257 melanoma, 98.8%; in the assay on M14 melanoma, 95.1%.

With `CC1(C(N)=O)CCC(C(=O)O)C1(C)C` (stereo not given), the growth in the assay on DU-145 prostate is 113%; in the assay with K-562 leukemia it was 114%; in the assay on MALME-3M melanoma, 74.9%; in the assay on MDA-MB-231 breast, 91.2%; in the assay on RXF 393 renal, 104%; with SF-268 CNS, 104%. Moreover, the growth is 91.2% in the assay on SF-295 CNS, 96.8% with SF-539 CNS, 99.5% in the assay on UACC-257 melanoma and 108% in the assay with M14 melanoma.

As for `O=S(=O)(O)c1ccc(O)c2ccccc12`, the growth was 115% with DU-145 prostate; 104% in the assay on K-562 leukemia; 127% with MALME-3M melanoma; 90.8% with MDA-MB-231 breast; 108% in the assay with RXF 393 renal; 98.5% in the assay with SF-268 CNS. Besides, the growth is 119% with SF-295 CNS, 91.8% in the assay on SF-539 CNS, 112% in the assay with UACC-257 melanoma and 79.4% in the assay on M14 melanoma.
